This note sets out measurements from PubChem BioAssay (NCI).

Molecules are shown by their SMILES. The panel holds about 83,000 compounds, 20% with a hit somewhere; the sample as a whole holds those more often.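 Assay: single dose, 48 h. Readout: percent growth (0 = no net growth; negative = cell death). Active: <10.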 Values without a mark were called inactive. Active and inactive are the calls of the source.

The assay relates to MDA-MB-468 breast. As to the kind of experiment: NCI-60 one-dose screen, 48 h (100 = growth as untreated, 0 = no growth, -100 = all killed). The following applies: 10 µM unless noted.
`CC(C)(C)c1ccc(OC(=O)Nc2ccccc2)cc1`: the growth is 112%.

With `CCC1(C2CCCC2)NC(=O)NC1=O` (stereo not given), the growth is 101%.

For the compound `COc1cc(/C=C2\CCC/C(=C\c3ccc(OCC4CO4)c(OC)c3)C2=O)ccc1OCC1CO1` (stereo not given), the growth was 20.1%.

Take `CCOc1nc(-c2ccccc2)cc2c(O)c(C(=O)N/N=C/c3ccc(N(C)C)cc3)[nH]c(=O)c12`: the growth was 158%.

As to `Cc1ccc(NC(=O)Nc2ccc(-c3cccnc3)cc2N2CCC(CO)CC2)cc1`, the growth was -16.6% (active).

For the compound `COc1cc(-c2csc(NC(=O)c3cc(F)cc(C(F)(F)F)c3)n2)cc(OC)c1OC`, the growth was -1.52% (active).

Consider `O=[N+]([O-])c1ccccc1Sc1ccccc1[N+](=O)[O-]`, for which the growth was 92.1%.

On to `COc1ccc(-c2cnc3ccccc3n2)cc1`, for which the growth was 99.7%.

`OC(CNC1CCCC1)Cn1c2ccccc2c2ccccc21` (stereo not given): the growth is -21.2% (active).

As to `CCOC(=O)c1sc(NC(=O)CN2CCC(Cc3ccccc3)CC2)nc1C`, the growth was 98.5%.

On to `COc1ccc2c(c1)CC=C1[C@@H]2CC[C@]2(C)C(=O)/C(=N/O)C[C@@H]12`, for which the growth was 63.2%.

With `Cn1ncc2ccc(-c3nc(-c4ccccc4)[nH]c3-c3n[nH]c(=O)n3C3CC3)cc21`, the growth is 104%.

As for `O=C(/C=C/c1ccccc1)c1ccccc1O`, the growth is 64.4%.

For the compound `C1=CC2=CC=C3C=CC=C4C(c5nc6c7ccccc7c7ccccc7c6[nH]5)=CC(=C1)C2C34` (stereo not given), the growth is 21.9%.

Take `Cc1ccc([C@@H]2C[C@H](O)Cc3ccccc3N2)s1`: the growth was 124%.
